EWS-Fli block: inhibitors of EWS/Fli oncoprotein transcriptional activity; A673 NR0B1-luciferase reporter, viability-normalised; inhibition, % at 12.6 µM; actives 0.67% (n = 350,000);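 active = mean inhibition of at least 50% after viability correction, with every replicate also passing that limit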;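 also: firefly luciferase signal divided by Alamar Blue viability fluorescence both relative to DMSO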
MITF TRPM1 inh: inhibitors of MITF-driven TRPM1 promoter in melanoma cells. SK-MEL-5 TRPM1 promoter luciferase, 24 h. inhibition, % at 12.5 µM. actives 0.83% (n = 330,000). AID 488899;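 active = mean inhibition across replicates of 60% or more, whatever share of single replicates reaches that level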
Shn3 inh set2: inhibitors of Schnurri-3 3'UTR reporter in osteoblasts; Clone20 osteoblast Shn3 3'UTR firefly luciferase, 24 h; inhibition, % at 12.5 µM; actives 0.52% (n = 360,000); AID 588674;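 active = mean inhibition of at least 75% with every replicate also reaching 75%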;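 also: 0% = median of neutral control wells and 100% = pilot-screen positive control compound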
PAX8 inh HTS: inhibitors of PAX8 transcriptional activity in RMG-I cells | RMG-I TPO-luciferase reporter, SteadyGlo, 24 h | actives 1.2% (n = 360,000) | AID 652154 | inhibition, % at 12.6 µM;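 active = mean replicate inhibition at least 60% with every replicate also reaching 60%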;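 also: luciferase light reporting Pax8 driven TPO promoter activity; plate controls were median of neutral control wells for no effect and mitoxantrone controls for full effect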
Peg3 promoter: inhibitors of Peg3 promoter; inhibition, % at 20 µM; actives 1.7% (n = 360,000); HeLa PEG-Prom luciferase reporter, luminescence, overnight; AID 588405;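 active = inhibition of at least 50% at 20 µM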
ABHD5-PLIN5 inh: inhibitors of human ABHD5-perilipin-5 interaction; AID 602281; Split G. princeps luciferase complementation, luminescence, 4 h; inhibition, % at 4 µM; actives 0.78% (n = 360,000);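 active = inhibition above the mean inhibition across every tested compound plus 3 SD, cut at about 22% in these data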;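 also: 0% = DMSO only wells and the 100% control is not disclosed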
Target sequence (Q00G26 whole entry, looked up): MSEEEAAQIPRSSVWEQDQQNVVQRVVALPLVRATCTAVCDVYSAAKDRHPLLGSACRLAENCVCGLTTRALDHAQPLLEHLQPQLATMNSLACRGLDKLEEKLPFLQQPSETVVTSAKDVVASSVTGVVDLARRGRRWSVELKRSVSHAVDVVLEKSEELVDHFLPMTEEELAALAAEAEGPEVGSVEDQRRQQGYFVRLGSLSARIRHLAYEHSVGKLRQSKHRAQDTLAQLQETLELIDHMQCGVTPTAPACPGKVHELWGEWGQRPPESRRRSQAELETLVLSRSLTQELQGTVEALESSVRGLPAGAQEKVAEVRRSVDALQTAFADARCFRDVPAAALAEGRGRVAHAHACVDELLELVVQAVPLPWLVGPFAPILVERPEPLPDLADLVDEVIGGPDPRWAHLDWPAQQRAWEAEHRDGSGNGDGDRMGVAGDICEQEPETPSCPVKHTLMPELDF
Target sequence (Q8WTS1 whole entry, looked up): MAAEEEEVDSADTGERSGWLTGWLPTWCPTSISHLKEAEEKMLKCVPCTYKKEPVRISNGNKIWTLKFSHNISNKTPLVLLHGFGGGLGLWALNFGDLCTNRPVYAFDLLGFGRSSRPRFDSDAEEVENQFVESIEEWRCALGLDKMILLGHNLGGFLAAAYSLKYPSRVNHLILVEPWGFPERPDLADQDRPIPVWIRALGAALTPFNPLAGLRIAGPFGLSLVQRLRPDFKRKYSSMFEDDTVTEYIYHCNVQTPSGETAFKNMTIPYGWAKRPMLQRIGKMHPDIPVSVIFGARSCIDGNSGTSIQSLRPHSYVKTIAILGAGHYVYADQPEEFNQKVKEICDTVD
ABHD5-PLIN5 conf: ABHD5-PLIN5 interaction inhibition, confirmed | actives 67% (n = 2,200) | AID 651612 | inhibition, % at 4 µM | shares compounds with ABHD5-PLIN5 inh | biochemical ABHD5-PLIN5 interaction, luminescence; in the data active = inhibition above about 23%;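 also: 0% = DMSO vehicle wells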
HNF4 split-luc: counter-screen for ABHD5-PLIN5 inhibitors: HNF4 split-luciferase; shares compounds with ABHD5-PLIN5 inh; HNF4 dimerization, luminescence, biochemical; inhibition, % at 4 µM; actives 77% (n = 2,200); AID 651674;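 active = mean inhibition across replicate wells exceeding the computed hit threshold, cut at about 13% in these data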;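 also: light from luciferase halves that rejoin when HNF4 fusion proteins dimerize; 0% = DMSO only wells and the 100% control is not given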
An asterisk follows results filed as active; · = not tested or not shown. In the library only some 3% were active in any assay of this set; here they are far more common.

SMILES | EWS-Fli block | MITF TRPM1 inh | Shn3 inh set2 | PAX8 inh HTS | Peg3 promoter | ABHD5-PLIN5 inh | ABHD5-PLIN5 conf | HNF4 split-luc
Clc1cccc2c1Sc1ccccc1CC2N1CCNCC1 (stereo not given) | · | 29.1 | 50.7 | 30.2 | 108.5* | 30.6* | 21.2 | 0.8
COC(=O)C[C@H]1CC[C@H]2[C@H](COc3ccc(NC(=O)c4cc(F)cc(F)c4)cc3C(=O)N2C)O1 | -9.0 | · | · | -11.2 | · | · | · | ·
CO[C@H]1CN(C)C(=O)c2ccc(NS(=O)(=O)c3ccccc3Cl)cc2OC[C@@H](C)NC[C@H]1C | 3.6 | · | · | · | · | · | · | ·
CO[C@H]1CN(C)C(=O)c2ccc(NC(=O)Nc3ccc(Cl)c(Cl)c3)cc2OC[C@H](C)NC[C@H]1C | 5.1 | · | · | 44.8 | · | · | · | ·
O=C(C1CC1)N1CC2(C1)[C@H](c1ccccc1)[C@@H](CO)N2C(=O)CC1CC1 | 6.4 | · | · | · | · | · | · | ·
Cc1ccc(NC(=O)C2=C(c3ccccc3)S(=O)(=O)CCS2(=O)=O)cc1 | 64.6* | 95.2* | 95.9* | 115.9* | 108.8* | 83.3* | 100.3* | 110.3*
COc1ccc(C)cc1Nc1n[n+](-c2ccccc2)c(-c2ccc(OC)c(OC)c2OC)s1 | 9.2 | 25.7 | 32.4 | 41.2 | 3.0 | -2.0 | · | ·
CC(C)(C)OC(=O)NCCc1nnc(S(=O)(=O)Cc2ccc(Cl)cc2Cl)o1 | · | 4.3 | -15.9 | · | 46.5 | 25.7* | 39.1* | 73.6*
CCOC(=O)CNc1nnc(SCC(=O)OCC)[nH]c1=O | · | 5.5 | 12.4 | · | 11.1 | 25.6* | 41.1* | 83.0*
N#Cc1ccc(-c2ccc([C@@H]3[C@@H](CO)N4C(=O)CN(C(=O)C5CCCCC5)C[C@H]34)cc2)cc1 | -4.5 | · | · | 13.1 | · | · | · | ·
O=c1c(-c2ccco2)nc2ccccc2n1C(CCc1ccccc1)c1nc2ccccc2[nH]1 (stereo not given) | 5.4 | · | · | 24.7 | · | 72.4* | 55.1* | 9.6
CC(=O)C(=Cc1ccc(-c2ccccc2)cc1)C(=O)c1ccccc1 | -6.5 | · | · | -11.7 | · | 95.5* | 98.2* | 95.9*
COc1ccc(N=Nc2ccc(N)nc2N)cc1 | -81.9 | -65.6 | -58.5 | -84.5 | -358.5 | 13.8 | · | ·
Cc1ccc(C(=O)/C=C/c2ccccc2[N+](=O)[O-])cc1 | 5.1 | -39.7 | -51.9 | -7.1 | 27.8 | 51.7* | 84.5* | 78.1*
CCCN1[C@H](C(=O)NCCCN2CCOCC2)[C@@H](CO)[C@@H]2Cn3c(ccc(-c4cccnc4)c3=O)[C@@H]21 | -5.8 | · | · | -6.8 | · | · | · | ·
COc1ccc(CCNC(=O)c2cccc(S(=O)(=O)N3CCOCC3)c2)cc1OC | 1.9 | 0.2 | -69.3 | -10.7 | 4.3 | 27.1* | 4.3 | 10.4
O=C(N/N=C/c1cc([N+](=O)[O-])ccc1Cl)c1cc(-c2ccccc2)nc2ccccc12 | -2.5 | 15.7 | -6.8 | -10.1 | 8.1 | -2.5 | · | ·
Cc1ccc(S(=O)(=O)N(C)C[C@@H]2Oc3ccc(NC(=O)CCCN(C)C)cc3C(=O)N([C@H](C)CO)C[C@H]2C)cc1 | -13.7 | · | · | 0.9 | · | · | · | ·
O=C1/C(=C/c2cccc([N+](=O)[O-])c2)CCc2ccccc21 | · | -5.8 | -0.7 | -20.9 | 27.3 | 37.0* | 56.2* | 46.1*
O=C(C[n+]1cccc(CNC(=O)c2ccc(OC(F)F)cc2)c1)Nc1cccc(C(F)(F)F)c1 | · | 33.0 | -1.2 | 58.5 | 20.4 | 31.8* | 23.8* | 3.4
COc1ccccc1NC(=O)N1CC(=O)N2[C@@H](CO)[C@H](c3ccc(C#CC(C)C)cc3)[C@@H]2C1 | 7.1 | · | · | 11.1 | · | · | · | ·
C=C1C(=O)[C@]23C[C@H]1CCC2[C@@]1(C)C(C[C@@H]3O)[C@](C)(C(=O)OC)CC[C@@H]1OC(C)=O (stereo not given in full) | 53.3* | · | 98.2* | 108.0* | 102.2* | 77.6* | 84.7* | 108.7*
COC(=O)c1ccc2nc(-c3ccco3)c(Cc3ccccc3)n2c1 | 11.7 | · | 21.2 | 7.0 | -35.5 | 67.4* | 56.8* | 83.1*
Clc1ccc2ccc3cccnc3c2n1 | 3.1 | -4.7 | 36.0 | -36.2 | -23.7 | 15.2 | · | ·
Cc1cc(C(=O)N/N=C/c2ccc(N(C)C)cc2)c2ccccc2n1 | 37.2 | 29.7 | 3.4 | 20.7 | 5.8 | -3.7 | · | ·
COc1ccc(S(=O)(=O)Nc2ccc3c(c2)C(=O)N([C@@H](C)CO)C[C@@H](C)[C@H](CN(C)S(=O)(=O)c2c(C)noc2C)OCCCC[C@@H](C)O3)cc1 | 10.3 | · | · | 27.5 | · | · | · | ·
O=S(=O)(Cc1ccc(Cl)cc1)c1ccccc1-c1nnc(-c2ccc(Cl)cc2)o1 | · | -2.1 | 11.6 | · | 10.0 | 30.7* | -2.4 | -2.6

Screening results from PubChem.
